In the library only some 2.9% were active in any assay of this set; here they are far more common.
Fam108B counter: blocks mouse Fam108B hydrolase in RBBP9 counter-screen; recombinant Fam108B, FP-Rh probe fluorescence polarization; inhibition, % at 9.51 µM; hit rate 0.33% among 300,000;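 active means inhibition above the screen mean inhibition plus 3 SD, computed separately per campaign, cut at about 18% in these data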;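 further: inhibitors lower polarization as less probe binds the enzyme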
PME-1 inh: PME-1 (human) inhibition. inhibition, % at 5.9 µM. hit rate 0.53% among 320,000. Q9Y570. recombinant PME-1, FP-Rh probe fluorescence polarization;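 active means inhibition above the campaign mean of all compounds plus 3 SD, cut at about 26% in these data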;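 further: competitive labeling of PME-1 active site by serine hydrolase directed probe; inhibitors block probe labeling so polarization falls and inhibition rises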
PAFAH2 FP inh: inhibitors of human PAFAH2; recombinant PAFAH2, FP-rhodamine activity probe, fluorescence polarization; inhibition, % at 3.39 µM; hit rate 0.99% among 340,000; AID 492956;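 active means inhibition above the mean over all tested compounds plus 3 SD, cut at about 30% in these data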;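 further: inhibitors block probe labeling of enzyme so polarization drops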
pPAFAH inh: inhibitors of human plasma PAF acetylhydrolase (pPAFAH); Q13093; recombinant pPAFAH, FP-rhodamine probe fluorescence polarization; inhibition, % at 3.39 µM; hit rate 1.5% among 330,000; AID 463082;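 active means inhibition above the mean inhibition across the screen plus 3 SD, cut at about 25% in these data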;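 further: inhibitors block binding of the rhodamine activity-based probe so polarization drops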
Target sequence (Q13093 whole entry, looked up): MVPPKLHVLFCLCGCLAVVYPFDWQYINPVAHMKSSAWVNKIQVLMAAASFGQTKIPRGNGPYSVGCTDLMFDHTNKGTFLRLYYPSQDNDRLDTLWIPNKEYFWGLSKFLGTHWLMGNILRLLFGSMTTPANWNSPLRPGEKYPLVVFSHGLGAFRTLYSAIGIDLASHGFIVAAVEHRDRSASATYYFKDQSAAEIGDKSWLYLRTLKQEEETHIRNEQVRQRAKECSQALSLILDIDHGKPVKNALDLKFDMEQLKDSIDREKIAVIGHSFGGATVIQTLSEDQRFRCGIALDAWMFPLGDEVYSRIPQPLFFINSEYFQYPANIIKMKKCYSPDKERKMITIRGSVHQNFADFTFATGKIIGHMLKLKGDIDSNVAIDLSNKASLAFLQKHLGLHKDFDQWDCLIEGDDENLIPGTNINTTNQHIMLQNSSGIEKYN
PAFAH1B2 inh: blocks human PAF acetylhydrolase 1b catalytic subunit 2. P68402. recombinant PAFAH1B2, FP-rhodamine activity probe, fluorescence polarization. inhibition, % at 3.39 µM. hit rate 1.2% among 340,000;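 active means inhibition above the mean of all tested compounds plus 3 SD, cut at about 24% in these data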
PAFAH1B3 FP inh: inhibitors of human PAFAH1B3; inhibition, % at 3.39 µM; Q15102; recombinant PAFAH1B3, FP-rhodamine probe, fluorescence polarization; AID 492972; hit rate 0.28% among 340,000;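 active means inhibition above the screen-wide average of all tested compounds plus 3 SD, cut at about 25% in these data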
Target sequence (Q15102 whole entry, looked up): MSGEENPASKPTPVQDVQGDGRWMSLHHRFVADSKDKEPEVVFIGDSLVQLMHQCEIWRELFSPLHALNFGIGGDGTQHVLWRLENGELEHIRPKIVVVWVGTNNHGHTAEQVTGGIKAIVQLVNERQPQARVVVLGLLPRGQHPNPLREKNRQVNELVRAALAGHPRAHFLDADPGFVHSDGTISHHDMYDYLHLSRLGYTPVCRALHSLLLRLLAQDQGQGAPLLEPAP
PAFAH2 FP conf: PAFAH2 (human) inhibition, confirmed | shares compounds with PAFAH2 FP inh | recombinant PAFAH2, FP-rhodamine activity probe, fluorescence polarization | inhibition, % at 3.39 µM | hit rate 65% among 2,300 | AID 493030;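 active means mean inhibition over three repeats above a set limit taken from the earlier primary screen, cut at about 30% in these data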;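 further: inhibitor blocks binding of rhodamine activity probe so polarization falls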
A number is an active result; - = inactive; . = no result given; + = active, no number.

SMILES | Fam108B counter | PME-1 inh | PAFAH2 FP inh | pPAFAH inh | PAFAH1B2 inh | PAFAH1B3 FP inh | PAFAH2 FP conf
CCN(CC)c1ccc(NC(=O)COC(=O)CSc2ccc(Br)cc2C)cc1 | - | - | - | - | - | - | .
C=CCn1c(C)cc(C(=O)COC(=O)/C=C/c2cccc(OC)c2)c1C | - | - | 55 | - | - | - | 46
COc1ccc(C(=O)OCC(=O)NC(C)CCc2ccccc2)cc1 (stereo unspecified) | - | - | 75 | - | - | - | 68
O=C(NNC(=O)C12CC3CC(CC(C3)C1)C2)c1ccccc1[N+](=O)[O-] | - | - | - | - | - | - | .
CCOC(=O)C1(Cc2ccccc2)CCN(C2Cc3ccccc3C2)CC1 | - | - | 33 | - | - | - | -
Cc1occc1C(=O)NNS(=O)(=O)c1ccc(Cl)cc1 | - | - | - | - | - | - | .
CC(C)(C)NC(=O)COC(=O)c1ccc(O)cc1 | - | - | 64 | - | - | - | 53
Cc1ccc(S(=O)(=O)N2CCC(C(=O)OCC(=O)N3CCCC(C)C3)CC2)cc1C (stereo unspecified) | - | - | - | - | - | - | .
O=C1NC(=S)SC1=Cc1ccccc1Cl | . | . | - | . | - | - | .
COc1ccc(CNC(=O)COC(=O)c2ccc3ncsc3c2)cc1OC | . | - | - | - | - | - | .
CCC(=O)Nc1cc(C(=O)OCC(=O)c2ccccc2Cl)ccc1C | - | - | 42 | - | - | - | 32
CCN(C(=O)C(C)Sc1ccc(S(=O)(=O)N2CCOCC2)cn1)c1ccccc1 (stereo unspecified) | . | - | - | - | - | - | .
Cc1ccc(C(=O)OCC(=O)N(CC(C)C)c2c(N)n(Cc3ccccc3)c(=O)[nH]c2=O)o1 | - | - | - | - | - | - | .
Cn1cccc1C(=O)OCC(=O)N1CCc2ccccc21 | . | . | 31.5 | - | - | - | -
C=CCOC(=O)CCCCCCCC | . | - | - | - | - | - | .
CC1CCN(C(=O)COC(=O)c2ccc3c(c2)OCCO3)CC1 | . | . | 46 | - | - | - | 30
CCOc1ncccc1C(=O)OCC(=O)Nc1cccc(S(N)(=O)=O)c1 | - | - | 33 | - | - | - | -
CCOC(=O)c1ccccc1NC(=O)COC(=O)c1ccc(OCC(=O)N2CCOCC2)c(OCC)c1 | . | . | 35 | . | - | - | -
CC(=O)N1CC=C2C(C#N)=C(N)C(C#N)(C#N)C(CCc3ccccc3)C2C1 (stereo unspecified) | - | - | - | - | - | - | .
Cc1cc(C(=O)COc2ccc3ccc(=O)oc3c2)c(C)n1C | - | - | - | - | - | - | .
CCOC(=O)c1[nH]c(C)c(C(=O)OCC(=O)N2CCc3ccccc32)c1C | - | - | - | - | - | - | .
COc1ccccc1CNC(=O)COC(=O)/C=C/c1ccc2c(c1)OCO2 | . | . | 39 | - | - | - | 43
O=C(COC(=O)c1ccc([N+](=O)[O-])o1)Nc1cccc(S(=O)(=O)N2CCCCC2)c1 | - | - | - | - | - | - | .
CCCC(=O)Nc1ccc(C(=O)n2ccc(C)n2)cc1 | - | - | 49 | - | - | - | 41
S=C(NCC1CCCO1)NC12CC3CC(CC(C3)C1)C2 (stereo unspecified) | - | - | - | - | - | - | .
SMILES | Fam108B counter | PME-1 inh | PAFAH2 FP inh | pPAFAH inh | PAFAH1B2 inh | PAFAH1B3 FP inh | PAFAH2 FP conf
O=C(COC(=O)C12CC3CC(CC(C3)C1)C2)Nc1ncc(Cl)cc1Cl | - | - | 43.4 | - | - | - | -
O=C(CCCC(=O)Nc1cccc(Br)c1)N/N=C/c1cc([N+](=O)[O-])ccc1O | - | - | - | - | - | - | .
COc1ccc(S(=O)(=O)N2CCCCC2)cc1NC(=O)CCc1cc(OC)c(OC)c(OC)c1 | . | . | - | . | - | - | .
CC(=O)c1c(C)[nH]c(C(=O)OCC(=O)N2CCc3ccccc32)c1C | - | - | 44.1 | - | - | - | -
Cn1c(CCN2CCN(c3ccccn3)CC2)nc2cc(NS(=O)(=O)c3ccccc3)ccc21 | - | - | - | - | - | - | .
CCOC(=O)C1(Cc2ccc(Cl)cc2)CCN(C2CCC2)CC1 | - | - | - | - | - | - | .
O=C(Nc1ccccc1)ON=C1c2ccccc2-c2ccccc21 | - | - | - | - | - | - | .
O=C(O)c1ccccc1NS(=O)(=O)c1ccc2ccccc2c1 | - | - | - | - | - | - | .
CC(C)CC(NC(=O)C1CCC(=O)N1C(=O)OCc1ccccc1)C(=O)NC(Cc1ccccc1)C(N)=O (stereo unspecified) | - | - | 52.2 | - | - | - | 47.7
COc1ccc(/C=C/C(=O)OCC(=O)NC(C)CCc2ccccc2)cc1OC (stereo unspecified) | . | . | 64 | - | - | - | 59
CSCC[C@H](NC(=O)OC(C)(C)C)C(=O)N/N=C/c1ccc2nccnc2c1 | - | - | - | - | - | - | .
COc1ccc(S(=O)(=O)N2CCOCC2)cc1NC(=O)CN1CCCc2ccccc21 | . | . | 66 | - | - | - | 56
COc1ccc(C(=O)NC23CC4CC(CC(C4)C2)C3)cc1 | - | - | - | - | - | - | .
CCOC(=O)c1ccccc1NC(=O)C1CCCO1 (stereo unspecified) | - | - | 42 | - | - | - | -
CC(C)c1cc(C(=O)N2CCCC(N3CCN(c4ccc(F)cc4)CC3)C2)n(C)n1 (stereo unspecified) | . | . | - | . | - | - | .
Cc1ccccc1CN(C)C(=O)COC(=O)c1ccc2[nH]c(C)c(C)c2c1 | . | . | 51 | - | - | - | 31
COc1ccc(OC)c(NC(=O)C2C(C(=O)O)C3(Cl)C(Cl)=C(Cl)C2(Cl)C3(Cl)Cl)c1 (stereo unspecified) | - | - | 51 | - | - | - | 40
O=C(c1ccc2c(c1)OCCO2)N1CCN(c2ccc([N+](=O)[O-])cc2)CC1 | - | - | . | - | . | . | .
CCOc1cc(C(=O)OCC(=O)Nc2ccc(F)cc2Cl)ccc1OCC(=O)N1CCOCC1 | . | . | 76 | . | - | - | 71
O=C(COC(=O)c1ccc2ncsc2c1)NCc1ccc(F)cc1 | . | - | 51.3 | - | - | - | 34.0
O=C(COC(=O)c1ccc2ncsc2c1)NCc1ccccc1Cl | . | . | 83.5 | - | - | - | 67.4
Cc1ccc(C(=O)ONc2ccc(N=NC(=O)c3ccccc3O)cc2)cc1 | - | - | 45 | - | - | - | -
CSc1oc(-c2ccco2)nc1S(=O)(=O)c1ccc(Br)cc1 | - | - | - | - | - | - | .
CC/C(C)=N\Nc1nc(-c2cc3cc(OC)ccc3oc2=O)cs1 | - | - | - | - | - | - | .
O=C(COC(=O)c1cccc(S(=O)(=O)N2CCCCCC2)c1)Nc1ccccc1 | . | . | 66 | . | - | - | 60
Cc1ccc(OCC(=O)NCCCNC(=O)c2cccnc2)cc1 | - | - | - | - | - | - | .
Cc1ccc(C(=O)OCC(=O)Nc2cccc(S(=O)(=O)N3CCCCC3)c2)o1 | . | - | 42 | - | - | - | -

Assay outcomes (PubChem BioAssay)
